# Assay results reported in the supplement of paper PMC9135407.
# “And” between values parts separate entries of the source, which are not always exact repeats. Equal values may be shown once. Where a name gives a salt, the structure may show the parent alone. The whole screen tested about 5,800 compounds, of which about 620 (11%) showed activity. The sample holds actives, similar compounds and a random draw of the others, so the mix is not that of the screen. A number with no mark means an inactive call.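 The calls were made as follows: active = score above a cut-off or among the top three wells of a plate; in these data no inactive exceeds 0.85.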
# Tested on: primary human hepatic stellate cells (donor 1)
# Assay: scaled lipid accumulation score (0 = DMSO-like, 1 = nortriptyline-like); higher = stronger HSC inactivation (lipid re-accumulation), active = hit call of the paper
# Settings: 48 h
# Protocol: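 Primary lipid accumulation screen in primary human hepatic stellate cell myofibroblasts (donor 1, passage 8) in 384-well plates. 100 nL of library compound was pin-transferred into 30 µL medium in duplicate, and cells were treated for 48 h. The 'Scaled' score combines distance from plate baseline, toxicity and reproducibility penalties, and is normalised to nortriptyline (positive) and DMSO (negative) controls on each plate. A hit is defined as scaled >0.85 or among the top 3 wells per plate.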
# [1] = library stock concentration: 10 mM
# [2] = library stock concentration: 3.33 mM
# [3] = library stock concentration: 1 mM
compound,measurement,setting,value
CC(C)(C=O)Cc1cc(C(C)(C)C)c(O)c(C(C)(C)C)c1,scaled lipid accumulation score,[1],0.21 and ≤ -0.006
CC(C)(CO)Cc1cc(C(C)(C)C)c(O)c(C(C)(C)C)c1 [listing 1 of 2 here],scaled lipid accumulation score,[1],0.139
CC(C)(CO)Cc1cc(C(C)(C)C)c(O)c(C(C)(C)C)c1 [listing 2 of 2 here],scaled lipid accumulation score,[1],0.861 (active)
N.N.O=C([O-])C[O-].[Pt+2] [Nedaplatin],scaled lipid accumulation score,library stock concentration: 6.6 mM,0.028
CC(C)[C@@H](O)CC[C@@H](C)[C@H]1CC[C@H]2[C@@H]3CC=C4C[C@@H](O)CC[C@]4(C)[C@H]3CC[C@]12C [24(S)-hydroxycholesterol],scaled lipid accumulation score,library stock concentration: 12.4 mM,0.006
CN(C)Cc1ccc(-c2nc3cccc4c3n2CCNC4=O)cc1,scaled lipid accumulation score,[2],0.037
same,scaled lipid accumulation score,[1],0.491
COc1ccc([C@@H]2CC(=O)c3c(O)cc(O[C@@H]4O[C@H](CO)[C@@H](O)[C@H](O)[C@H]4O[C@@H]4O[C@@H](C)[C@H](O)[C@@H](O)[C@H]4O)cc3O2)cc1O [Neohesperidin],scaled lipid accumulation score,[2],≤ 0
same,scaled lipid accumulation score,[1],0.039
C[C@H](NC(=O)C(C#N)=Cc1cccc(Br)n1)c1ccccc1,scaled lipid accumulation score,[2],1.05 (active)
CCC[C@H](NC(=O)/C(C#N)=C/c1cccc(Br)n1)c1ccccc1 [Degrasyn (WP1130)],scaled lipid accumulation score,[2],0.369
same,scaled lipid accumulation score,[1],0.703
C[C@H](NC(=O)/C(C#N)=C/c1cccc(Br)n1)c1ccccc1,scaled lipid accumulation score,[1],0.586
CC(=O)OCOC(=O)CN(CC(=O)OCOC(C)=O)c1ccccc1OCCOc1ccccc1N(CC(=O)OCOC(C)=O)CC(=O)OCOC(C)=O,scaled lipid accumulation score,[2],≤ -0.009
same,scaled lipid accumulation score,[1],0.697
CC(C)C[C@H](NC(=O)[C@H]1O[C@@H]1C(=O)O)C(=O)NCCCCN=C(N)N,scaled lipid accumulation score,[2],0.177
same,scaled lipid accumulation score,[1],≤ 0 and ≤ -0.07
C=C[C@]1(C)C[C@@H](OC(=O)CS[C@@H]2C[C@H]3CC[C@@H](C2)N3C)[C@]2(C)[C@H](C)CC[C@]3(CCC(=O)[C@H]32)[C@@H](C)[C@@H]1O [Retapamulin],scaled lipid accumulation score,[2],0.412
C=C[C@]1(C)C[C@@H](OC(=O)CSC(C)(C)CNC(=O)[C@H](N)C(C)C)[C@]2(C)[C@H](C)CC[C@]3(CCC(=O)[C@H]32)[C@@H](C)[C@@H]1O [Valnemulin HCl],scaled lipid accumulation score,[2],≤ 0
same,scaled lipid accumulation score,[1],0.491
C=C[C@@]1(C)C[C@@H](OC(=O)CS[C@@H]2C[C@H]3CC[C@@H](C2)N3C)[C@@]2(C)[C@@H]3C(=O)CC[C@@]3(CC[C@@H]2C)[C@@H](C)[C@@H]1O [Retapamulin],scaled lipid accumulation score,[1],0.947 (active)
Clc1ccc(C(c2ccc(Cl)cc2)[n+]2ccn(CC(OCc3ccc(Cl)cc3Cl)c3ccc(Cl)cc3Cl)c2)cc1 (stereo unspecified) [Calmidazolium chloride],scaled lipid accumulation score,[1],0.037
O=C(NCc1ccc(Cl)c(Cl)c1)O[C@H]1CCc2ccccc21,scaled lipid accumulation score,[3],0.061
O=C(O[C@H]1CN2CCC1CC2)N1CCc2ccccc2[C@@H]1c1ccccc1,scaled lipid accumulation score,[1],0.352
O=C(O)CCC(=O)O.O=C(O[C@H]1CN2CCC1CC2)N1CCc2ccccc2[C@@H]1c1ccccc1 [Solifenacin succinate],scaled lipid accumulation score,[1],1.3 (active)
O=C(O[C@H]1CN2CCC1CC2)N1CCc2ccccc2[C@@H]1c1ccccc1 [Solifenacin succinate],scaled lipid accumulation score,[2],0.293
CC/C=C\C/C=C\C/C=C\CCCCCCCC(=O)O [.alpha.-Linolenic Acid],scaled lipid accumulation score,[3],0.009
CC/C=C\C/C=C\C/C=C\CCCCCCCC(=O)O [Linolenic acid (18:3 n-3)],scaled lipid accumulation score,[3],≤ -0.021
CC(=O)O[C@H]1Cc2ccccc2N(C(N)=O)c2ccccc21,scaled lipid accumulation score,[1],≤ 0
CCCC[P+](CCCC)(CCCC)Cc1ccc(NC(=O)C(Cc2ccc3ccccc3c2)NC(=NC2CCCCC2)NC2CCCCC2)cc1 (stereo unspecified),scaled lipid accumulation score,[1],0.797
CNCc1ccc(-c2cc(-c3nc(-c4ccc(S(=O)(=O)C(C)C)cc4)cnc3N)on2)cc1 [listing 1 of 2 here],scaled lipid accumulation score,[1],0.254
CNCc1ccc(-c2cc(-c3nc(-c4ccc(S(=O)(=O)C(C)C)cc4)cnc3N)on2)cc1 [listing 2 of 2 here],scaled lipid accumulation score,[2],1.12 (active)
CCCCCCCC/C=C\CCCCCCCC(=O)OCC [Oleic Acid ethyl ester],scaled lipid accumulation score,[3],0.015
O=C(CO)N1CCC(c2n[nH]c(-c3ccc(Cl)cc3)c2-c2ccncn2)CC1,scaled lipid accumulation score,library stock concentration: 400 uM,≤ -0.005
same,scaled lipid accumulation score,library stock concentration: 2 mM,≤ -0.005
same,scaled lipid accumulation score,[1],≤ -0.005
